From PubChem BioAssay AID449768 (Vanderbilt High Throughput Screening Facility, 2010)
Hit rate of the full screen: of about 110,000 compounds, about 1,400 (1.3%) were called active. The full list was thinned out, with actives kept by preference. Unmarked numbers belong to inactive results.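 Rule for the calls: active = Z score or B-score, a plate-position-corrected score, falls beyond the plate's 99.7% confidence bounds, in either direction; inactive = both scores lie inside the 99.7% bounds.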

target: Sodium-dependent dopamine transporter (Homo sapiens) (UniProt Q01959); assay: changed hDAT dopamine uptake under cocaine IC80, either direction, primary screen, cocaine antagonist project, cell-based, LLC-PK1 hDAT, [14C]-dopamine uptake, MLSMR (AID 449768); conditions: LLC-PK1 hDAT cells, [14C]-dopamine uptake with cocaine IC80; at 10 µM; actives deviate in either direction;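 note: scored against the spread of the other compound wells on the same plate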
Sequence (Q01959 whole entry, looked up): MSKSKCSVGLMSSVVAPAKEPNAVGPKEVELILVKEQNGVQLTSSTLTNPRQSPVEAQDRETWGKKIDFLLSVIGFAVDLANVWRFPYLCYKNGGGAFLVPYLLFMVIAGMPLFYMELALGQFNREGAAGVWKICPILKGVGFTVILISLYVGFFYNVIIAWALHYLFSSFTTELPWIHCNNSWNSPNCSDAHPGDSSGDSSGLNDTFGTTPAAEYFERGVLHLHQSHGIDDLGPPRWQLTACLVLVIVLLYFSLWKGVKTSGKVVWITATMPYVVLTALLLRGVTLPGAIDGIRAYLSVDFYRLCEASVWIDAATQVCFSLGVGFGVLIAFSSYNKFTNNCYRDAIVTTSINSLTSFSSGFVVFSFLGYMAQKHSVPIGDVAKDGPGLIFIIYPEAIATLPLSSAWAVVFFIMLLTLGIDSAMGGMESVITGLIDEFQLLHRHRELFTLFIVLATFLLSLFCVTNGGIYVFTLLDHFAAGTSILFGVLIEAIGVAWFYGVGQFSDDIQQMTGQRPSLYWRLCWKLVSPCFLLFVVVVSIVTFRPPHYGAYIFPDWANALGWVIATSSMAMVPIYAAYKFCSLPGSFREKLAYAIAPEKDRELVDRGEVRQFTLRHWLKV

SMILES	B-score
O=C(COc1ccccc1)NCc1ccc2c(c1)OCO2	-0.475
CCC(=O)NCCc1nc2ccccc2n1CC	-0.73
COC(=O)C1(S(=O)(=O)C2(C(=O)OC)CCCC2)CCCC1	-2.03 (active)
O=C(CCNS(=O)(=O)c1ccccc1C(F)(F)F)NCc1ccc2c(c1)OCO2	-3.26 (active)
COC(=O)C1=C(N)Oc2cc(C)oc(=O)c2C1c1cccnc1 (configuration not stated)	0.0204
Cn1ccnc1-c1nnn(-c2ccc(F)cc2)n1	-0.732
CCO[C@@H]1OC(C(N)=O)=C[C@H](c2ccc(Br)cc2)[C@H]1CCCO	-0.185
Nc1nonc1-c1nc2ccccc2n1Cc1ccc(F)cc1	-0.103
CCOC(=O)CNC(=O)CSc1nc2cccnc2n1CC	-8.17 (active)
Nc1nonc1-c1nc2ccccc2n1CCC(=O)O	0.142
CCOC(=O)c1ccc(NC(=O)c2c(NCc3ccccc3)[nH]c(=O)[nH]c2=O)cc1	-0.0313
CCCCN1C(N)=NC[C@@H]1Cc1ccccc1	-0.466
COc1ccc(N2C(=O)C3CCCN3C2c2cc(OC)c(OC)cc2OC)cc1 (configuration not stated)	-1.27
COc1cc(C(=O)Nc2nccs2)cc(OC)c1OC	-0.0124
NC(=O)C[C@@H]1NC(=O)CNC(=O)c2cc([N+](=O)[O-])cc(I)c2NCCC(C(N)=O)NC1=O (some centres not stated)	0.453
CCOC(=O)N1CCN(C(=O)c2ccc3c(c2)N(Cc2ccc(C)cc2)CCS3)CC1	0.333
C#CCOCCOCCOCCNc1nc(N2CCN(C(=O)[C@H](CCC(=O)O)n3cc(C(N)CO)nn3)CC2)nc(N2CCN(C(=O)[C@H](CCCCN)n3cc(C(N)[C@H](C)CC)nn3)CC2)n1 (some centres not stated)	-0.0414
CCN1C(=O)N[C@@H](c2ccccc2)C(C(=O)OC)=C1C	-0.748
Cc1c(C(=O)N2CCOCC2)[nH]c2ccc(OCc3ccccc3)cc12	2.65 (active)

SMILES	B-score
O=C(Nc1ccccc1F)c1cc(S(=O)(=O)N2CCCCC2)cs1	0.695
NC(=O)CC(NC(=O)Cc1cccc2ccccc12)c1ccc(NCc2cc(F)ccc2F)c([N+](=O)[O-])c1 (configuration not stated)	0.0495
CC(=O)Nc1cc(C(=O)O)ccc1S(=O)(=O)c1ccc(Cl)cc1	-0.803
COP1(=O)C[C@@H](O)[C@@H](O)[C@@H](COCc2ccccc2)O1 (some centres not stated)	-0.427
Cc1ccc(-c2noc(-c3ccccc3C(=O)NCC3CCCO3)n2)cc1 (configuration not stated)	-0.191
CNC(=O)c1ccc2nc(NC(C)=O)sc2c1	-0.144
O=C(c1ccccc1)c1cc(-c2ccccn2)c(N2CCOCC2)s1	1.13
O=C(Cc1cccc2ccccc12)Nc1ccc2oc(-c3ccccc3)nc2c1	-7.38 (active)
CC(N)C12CC3CC(CC(O)(C3)C1)C2 (configuration not stated)	-0.549
CCOC(=O)c1cc(-c2nnc(-c3cc(OC)c(OC)c(OC)c3)o2)c(C)nc1C	1.41 (active)
CCCc1nc2c(C)cc(-c3nc4ccccc4n3C)cc2n1Cc1ccc(-c2ccccc2C(=O)O)cc1	3.87 (active)
C/C=C(\C)C(=O)NCCN1C2=NC[C@H](Cc3ccc(O)cc3)N2C[C@@H]1Cc1ccc(OC)cc1	1.04
Cc1cc(C)n(-c2ccc(Cl)c(C(=O)O)n2)n1	-1.42
COC(C[C@H](O)CC(=O)[C@@H](C)OCc1ccccc1)OC	-0.99
COc1cc2[nH]c(=O)n(CCC(=O)NC3CCN(Cc4ccccc4)CC3)c(=O)c2cc1OC	3.31 (active)
C=CC(COCc1ccccc1)N(Cc1ccccc1)S(=O)(=O)c1ccccc1Br (configuration not stated)	-0.104
COc1ccc(N2C(=O)C3CCCN3C2c2cccc(OC)c2)cc1 (configuration not stated)	-2.41 (active)
O=C(O)c1ccccc1NC(=S)NC(NC(=O)c1ccccc1[N+](=O)[O-])C(Cl)(Cl)Cl (configuration not stated)	-2.89 (active)
O=C(NCc1ccccc1)c1onc(CSc2ccncc2)c1C(=O)NCc1ccccc1	-1.52

SMILES	B-score
CNC(=O)c1[nH]cnc1C(=O)N[C@@H](CC(C)C)C(=O)OCc1ccccc1	-0.0072
CCCc1nc2ccccc2c(C(=O)OCc2nnc(-c3cc(OC)c(OC)c(OC)c3)o2)c1CC	0.135
CCOC(=O)/C=C/CN(C(=O)OC(C)(C)C)S(=O)(=O)N1CC=CC1	-1.8e-05
COC(C[C@H](O)CC(=O)COCc1ccccc1)OC	-0.106
C#CCOCCOCCOCCNc1nc(N2CCN(C(=O)[C@H](C(C)C)n3cc(CCO)nn3)CC2)nc(N2CCN(C(=O)[C@H](C(C)C)n3cc(CCO)nn3)CC2)n1	-0.703
Fc1ccc(-c2ccc(-c3nn4c(-c5ccco5)nnc4s3)o2)cc1	-8.2 (active)
Cc1ccc(NC(=O)CN2CCc3ccccc3C2)cc1	-0.0113
CCOC(=O)c1ccc(NC(=O)c2c(N)n(C)c(=O)[nH]c2=O)cc1	-0.175
CCOC(=O)N1CCN(C(=O)c2ccc(S(=O)(=O)c3ccc(C)cc3)c(NC(C)=O)c2)CC1	-7.14 (active)
Cc1ccc(S(=O)(=O)N2CCC(C(=O)NCC3CCCO3)CC2)cc1 (configuration not stated)	-0.801
Cc1nc(SCC(=O)N2CCc3ccccc3C2)c2c(C)c(C)sc2n1	2.48
Cc1ccc(C(=O)N/N=C/c2sc(=O)n(Cc3cccc(C(=O)O)c3)c2Cl)cc1	0.653
C#CCOCCOCCOCCNc1nc(N2CCN(C(=O)C([C@@H](C)CC)n3cc(C(N)COC(=O)C(F)(F)F)nn3)CC2)nc(N2CCN(C(=O)[C@H](Cc3ccc(O)cc3)n3cc(C(N)[C@H](C)CC)nn3)CC2)n1 (some centres not stated)	-0.939
Cc1cc(C)cc(NC(=S)NCCc2c[nH]c3ccccc23)c1	2.31
O=C(NCC1CC1)c1onc(CSc2ccccc2)c1C(=O)NCC1CC1	1.29
COC(=O)c1ccc(C(=O)OC)c(NC(=S)N2CCCCC2)c1	0.301
COC(=O)C1=C(C(=O)OC)[C@@H]2N(C)c3ccccc3[C@@]23C[C@@H](C(=O)OC)N(C(C)=O)C3=N1	-0.544
Cn1cc(CCC(=O)NCc2ccc3c(c2)OCO3)c2ccccc21	0.0949
CCCNC(=O)Nc1ccccc1C(=O)Nc1ccc(OC)cc1	1.39
